Laboratory results from the supplement of paper PMC10849652.
About 7,900 targets were measured; listed, in parts, are those with a hit and a random draw of the rest. About 0.6% of all pairs of compound and target were hits. A number with no mark means an inactive call.

Experiments:
Experiment in all cases: log2 fold change, soluble protein after heating vs DMSO (PISA); higher = thermal stabilisation; K562 cells, 10 uM, 30 min; active = over 0.2 and 3.5 SD of the protein, either way, in both replicates (recomputed)
[1] = compound: NC(=O)Nc1cc(-c2cccc(F)c2)sc1C(=O)N[C@H]1CCCNC1
Procedure, shortened: (§1)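 K562 cells at 2×10^6 cells/mL were treated with 10 μM compound for 30 min. Aliquots were heated for 3 min across 48°C-58°C, pooled, and extracted in PBS with 0.5% NP-40 at 4°C; soluble protein was the supernatant after 21,000xg for 90 min. Soluble protein was quantified by TMTpro 16plex LC-MS/MS with channel sums equalised, and reported as log2 fold change in thermal stability against DMSO controls, with values from duplicates.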

[2] = compound: NC(=O)c1cnc(N[C@@H]2CCCC[C@@H]2N)nc1Nc1cccc(-n2nccn2)c1
Procedure, shortened: as §1

[3] = compound: NCC(=O)Nc1ccc(-n2nc(C(F)(F)F)cc2-c2ccc3c(ccc4ccccc43)c2)cc1
Procedure, shortened: as §1

entinostat = compound: Nc1ccccc1NC(=O)c1ccc(CNC(=O)OCc2cccnc2)cc1 [entinostat]
Procedure, shortened: as §1

vorinostat = compound: O=C(CCCCCCC(=O)Nc1ccccc1)NO [vorinostat]
Procedure, shortened: as §1

[4] = compound: O=C1NC(=O)C(c2cnc3ccccn23)=C1c1cn2c3c(cc(F)cc13)CN(C(=O)N1CCCCC1)CC2
Procedure, shortened: as §1

[5] = compound: NC1(c2ccc(-c3nc4ccn5c(=O)[nH]nc5c4cc3-c3ccccc3)cc2)CCC1
Procedure, shortened: as §1

citarinostat = compound: O=C(CCCCCCNC(=O)c1cnc(N(c2ccccc2)c2ccccc2Cl)nc1)NO [citarinostat]
Procedure, shortened: as §1

silmitasertib = compound: O=C(O)c1ccc2c(c1)nc(Nc1cccc(Cl)c1)c1ccncc12 [silmitasertib]
Procedure, shortened: as §1

[6] = compound: c1cc(OCCN2CCCCC2)cc(-c2n[nH]c3ccc(-c4nnc[nH]4)cc23)c1
Procedure, shortened: as §1

Sequence of UniProt Q6NUT3 (Q6NUT3 whole entry, looked up): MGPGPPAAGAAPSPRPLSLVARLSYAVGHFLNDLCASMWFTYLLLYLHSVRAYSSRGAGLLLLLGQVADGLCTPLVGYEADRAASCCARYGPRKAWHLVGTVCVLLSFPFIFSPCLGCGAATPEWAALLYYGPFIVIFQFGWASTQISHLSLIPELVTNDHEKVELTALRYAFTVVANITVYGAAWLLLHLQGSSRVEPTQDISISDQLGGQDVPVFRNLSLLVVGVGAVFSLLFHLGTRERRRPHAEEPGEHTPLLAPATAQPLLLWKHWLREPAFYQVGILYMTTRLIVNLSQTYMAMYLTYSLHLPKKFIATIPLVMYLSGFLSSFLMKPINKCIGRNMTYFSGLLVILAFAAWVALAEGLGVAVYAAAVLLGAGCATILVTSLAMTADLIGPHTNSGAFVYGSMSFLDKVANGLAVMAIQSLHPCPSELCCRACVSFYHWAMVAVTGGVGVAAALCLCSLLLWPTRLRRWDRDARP
Sequence of UniProt Q9NX70 (Q9NX70 whole entry, looked up): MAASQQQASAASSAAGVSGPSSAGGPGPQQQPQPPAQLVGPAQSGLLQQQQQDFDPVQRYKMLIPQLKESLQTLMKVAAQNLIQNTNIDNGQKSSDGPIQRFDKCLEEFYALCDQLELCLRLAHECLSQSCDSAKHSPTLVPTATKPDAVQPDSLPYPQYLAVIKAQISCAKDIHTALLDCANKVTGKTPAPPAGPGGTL
Sequence of UniProt Q9NQR1 (Q9NQR1 whole entry, looked up): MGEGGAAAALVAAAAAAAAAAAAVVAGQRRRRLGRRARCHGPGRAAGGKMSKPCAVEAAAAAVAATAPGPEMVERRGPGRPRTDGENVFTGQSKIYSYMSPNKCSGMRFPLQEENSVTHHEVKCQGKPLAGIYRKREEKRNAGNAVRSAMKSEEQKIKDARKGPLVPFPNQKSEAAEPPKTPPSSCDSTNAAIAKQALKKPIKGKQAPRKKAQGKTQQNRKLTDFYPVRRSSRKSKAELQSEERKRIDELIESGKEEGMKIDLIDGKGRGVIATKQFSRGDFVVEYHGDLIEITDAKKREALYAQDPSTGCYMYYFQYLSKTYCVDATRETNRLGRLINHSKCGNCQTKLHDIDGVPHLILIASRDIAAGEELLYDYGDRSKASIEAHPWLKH
Sequence of UniProt A4D2B0 (A4D2B0 whole entry, looked up): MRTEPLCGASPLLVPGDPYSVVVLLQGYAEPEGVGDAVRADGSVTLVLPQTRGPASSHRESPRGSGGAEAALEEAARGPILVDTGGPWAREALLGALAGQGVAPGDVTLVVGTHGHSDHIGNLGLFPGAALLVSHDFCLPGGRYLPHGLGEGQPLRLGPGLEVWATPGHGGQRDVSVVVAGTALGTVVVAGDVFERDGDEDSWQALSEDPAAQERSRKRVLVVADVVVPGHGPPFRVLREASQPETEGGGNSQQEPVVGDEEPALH
Sequence of UniProt Q86V48 (Q86V48 whole entry, looked up): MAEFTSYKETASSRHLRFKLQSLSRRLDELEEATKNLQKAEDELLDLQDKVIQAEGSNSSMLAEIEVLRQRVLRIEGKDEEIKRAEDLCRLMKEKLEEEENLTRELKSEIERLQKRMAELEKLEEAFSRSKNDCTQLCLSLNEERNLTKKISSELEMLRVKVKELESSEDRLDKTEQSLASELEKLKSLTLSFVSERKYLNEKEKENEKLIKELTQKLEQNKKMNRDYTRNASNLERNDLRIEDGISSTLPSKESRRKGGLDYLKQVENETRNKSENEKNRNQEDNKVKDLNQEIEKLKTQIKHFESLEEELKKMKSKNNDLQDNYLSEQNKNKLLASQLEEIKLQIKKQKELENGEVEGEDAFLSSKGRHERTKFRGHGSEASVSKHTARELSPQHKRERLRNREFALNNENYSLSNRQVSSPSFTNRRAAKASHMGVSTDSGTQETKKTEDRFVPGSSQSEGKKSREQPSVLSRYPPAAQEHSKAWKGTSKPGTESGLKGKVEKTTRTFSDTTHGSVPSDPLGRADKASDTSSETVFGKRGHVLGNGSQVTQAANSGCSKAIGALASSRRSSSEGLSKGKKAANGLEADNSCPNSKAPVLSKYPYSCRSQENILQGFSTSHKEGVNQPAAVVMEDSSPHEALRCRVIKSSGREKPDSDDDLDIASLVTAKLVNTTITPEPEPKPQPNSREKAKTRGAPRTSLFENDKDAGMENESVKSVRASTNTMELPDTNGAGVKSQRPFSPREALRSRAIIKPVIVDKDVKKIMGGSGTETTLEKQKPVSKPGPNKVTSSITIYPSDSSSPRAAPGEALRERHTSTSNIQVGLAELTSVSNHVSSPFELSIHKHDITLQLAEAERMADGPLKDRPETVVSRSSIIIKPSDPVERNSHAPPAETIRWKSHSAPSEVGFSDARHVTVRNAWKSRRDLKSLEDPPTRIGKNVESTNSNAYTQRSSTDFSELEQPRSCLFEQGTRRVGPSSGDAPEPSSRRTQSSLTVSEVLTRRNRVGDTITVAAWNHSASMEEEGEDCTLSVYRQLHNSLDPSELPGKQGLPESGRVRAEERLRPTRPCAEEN
Sequence of UniProt Q9H6K1 (Q9H6K1 whole entry, looked up): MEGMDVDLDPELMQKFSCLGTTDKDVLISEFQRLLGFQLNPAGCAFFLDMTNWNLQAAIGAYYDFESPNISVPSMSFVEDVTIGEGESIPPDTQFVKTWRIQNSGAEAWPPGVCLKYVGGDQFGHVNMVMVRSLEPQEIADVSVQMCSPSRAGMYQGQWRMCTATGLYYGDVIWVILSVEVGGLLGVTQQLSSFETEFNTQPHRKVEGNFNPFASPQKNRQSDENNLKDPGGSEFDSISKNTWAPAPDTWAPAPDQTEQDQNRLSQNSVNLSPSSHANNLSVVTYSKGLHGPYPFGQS
Sequence of UniProt Q32MZ4 (Q32MZ4 whole entry, looked up): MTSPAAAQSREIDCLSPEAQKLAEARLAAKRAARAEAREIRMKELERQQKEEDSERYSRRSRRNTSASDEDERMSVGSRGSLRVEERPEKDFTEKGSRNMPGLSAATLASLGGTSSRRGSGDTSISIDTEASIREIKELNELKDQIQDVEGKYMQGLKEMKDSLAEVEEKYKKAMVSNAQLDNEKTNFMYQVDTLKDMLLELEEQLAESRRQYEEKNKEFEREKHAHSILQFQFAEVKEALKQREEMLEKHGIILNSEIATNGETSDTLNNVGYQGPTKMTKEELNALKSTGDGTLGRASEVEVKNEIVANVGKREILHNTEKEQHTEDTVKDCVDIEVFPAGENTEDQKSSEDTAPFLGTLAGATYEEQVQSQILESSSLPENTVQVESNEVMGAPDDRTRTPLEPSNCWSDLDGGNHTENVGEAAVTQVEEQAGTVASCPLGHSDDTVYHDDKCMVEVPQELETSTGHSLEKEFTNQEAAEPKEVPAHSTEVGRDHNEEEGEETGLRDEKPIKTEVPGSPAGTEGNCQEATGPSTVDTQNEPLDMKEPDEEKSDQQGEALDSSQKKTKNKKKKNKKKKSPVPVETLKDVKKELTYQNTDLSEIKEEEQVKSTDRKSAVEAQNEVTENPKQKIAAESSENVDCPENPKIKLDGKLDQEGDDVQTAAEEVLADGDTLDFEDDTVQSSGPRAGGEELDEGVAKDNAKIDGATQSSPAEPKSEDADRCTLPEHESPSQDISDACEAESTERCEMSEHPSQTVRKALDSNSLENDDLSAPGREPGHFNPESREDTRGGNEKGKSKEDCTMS
Sequence of UniProt Q86X29 (Q86X29 whole entry, looked up): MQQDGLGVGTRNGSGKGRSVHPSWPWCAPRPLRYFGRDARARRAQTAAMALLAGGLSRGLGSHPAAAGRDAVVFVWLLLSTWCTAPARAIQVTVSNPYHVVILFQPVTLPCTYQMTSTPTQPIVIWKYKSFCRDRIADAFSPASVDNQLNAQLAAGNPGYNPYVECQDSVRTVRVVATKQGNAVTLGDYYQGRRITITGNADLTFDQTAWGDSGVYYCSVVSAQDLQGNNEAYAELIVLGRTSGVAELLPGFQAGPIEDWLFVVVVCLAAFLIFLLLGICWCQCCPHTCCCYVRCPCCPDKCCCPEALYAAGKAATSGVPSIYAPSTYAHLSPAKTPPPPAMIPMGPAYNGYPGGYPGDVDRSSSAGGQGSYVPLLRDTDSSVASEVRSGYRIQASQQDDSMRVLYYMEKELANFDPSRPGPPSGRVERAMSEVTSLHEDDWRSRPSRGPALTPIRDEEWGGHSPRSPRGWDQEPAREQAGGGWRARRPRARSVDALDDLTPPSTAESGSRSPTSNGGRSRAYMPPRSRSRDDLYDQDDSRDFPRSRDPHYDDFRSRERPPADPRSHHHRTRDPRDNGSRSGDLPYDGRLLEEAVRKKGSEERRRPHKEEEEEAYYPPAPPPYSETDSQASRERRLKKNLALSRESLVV
Sequence of UniProt Q12851 (Q12851 whole entry, looked up): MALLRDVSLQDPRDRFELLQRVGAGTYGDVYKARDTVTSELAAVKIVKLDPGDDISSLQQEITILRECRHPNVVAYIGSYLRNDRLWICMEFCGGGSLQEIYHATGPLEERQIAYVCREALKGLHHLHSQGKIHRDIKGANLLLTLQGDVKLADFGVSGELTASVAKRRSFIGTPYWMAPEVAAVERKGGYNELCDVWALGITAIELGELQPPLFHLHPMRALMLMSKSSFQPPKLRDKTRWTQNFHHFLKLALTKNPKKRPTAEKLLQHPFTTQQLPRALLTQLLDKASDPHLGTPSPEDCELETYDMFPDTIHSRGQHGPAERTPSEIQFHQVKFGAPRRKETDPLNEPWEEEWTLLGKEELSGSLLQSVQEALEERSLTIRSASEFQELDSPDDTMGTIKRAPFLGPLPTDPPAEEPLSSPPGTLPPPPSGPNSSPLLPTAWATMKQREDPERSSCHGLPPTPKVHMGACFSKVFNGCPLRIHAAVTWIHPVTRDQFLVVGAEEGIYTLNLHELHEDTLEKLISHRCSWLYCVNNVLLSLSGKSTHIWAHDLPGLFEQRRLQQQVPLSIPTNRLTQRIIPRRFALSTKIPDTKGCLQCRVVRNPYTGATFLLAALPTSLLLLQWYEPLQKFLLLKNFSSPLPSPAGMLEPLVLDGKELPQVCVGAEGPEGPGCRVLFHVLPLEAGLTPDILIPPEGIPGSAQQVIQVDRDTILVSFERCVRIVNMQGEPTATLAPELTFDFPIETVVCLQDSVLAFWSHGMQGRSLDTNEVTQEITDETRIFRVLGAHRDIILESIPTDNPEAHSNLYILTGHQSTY

Row | Target | log2 fold change [1] | log2 fold change [2] | log2 fold change [3] | log2 fold change (entinostat) | log2 fold change (vorinostat) | log2 fold change [4] | log2 fold change [5] | log2 fold change (citarinostat) | log2 fold change (silmitasertib) | log2 fold change [6]
1 | IGFBP3 isoform 2 (UniProt P17936) | 0.042 | -0.142 | -0.043 | -0.02 | 0.167 | -0.047 | – | – | – | –
2 | ILRUN (UniProt Q9H6K1) | -0.213 | -0.09 | -0.025 | 0.024 | – | -0.059 | -0.128 | 0.027 | 0.014 | -0.01
3 | MAPK14 isoform 2 (UniProt Q16539) | -0.052 | 0.028 | -0.168 | 0.016 | -0.055 | -0.004 | -0.192 | 0.085 | 0.477 | 0.024
4 | MAP2K3 isoform 3 (UniProt P46734) | -0.04 | -0.018 | -0.025 | 0.068 | 0.02 | -0.188 | -0.14 | -0.126 | -0.024 | -0.052
5 | LUZP1 (UniProt Q86V48) | 0.055 | 0.089 | 0.058 | -0.081 | -0.119 | 0.084 | 0.087 | – | 0.114 | –
6 | ILKAP (UniProt Q9H0C8) | 0.015 | -0.052 | -0.164 | 0.038 | 0.06 | -0.144 | -0.224 | 0.123 | 0.004 | -0.003
7 | KIF13A isoform 4 (UniProt Q9H1H9) | -0.034 | -0.165 | – | 0.303 | – | – | – | – | – | –
8 | MCM10 (UniProt Q7L590) | 0.522 (active) | – | -0.085 | 0.224 | 0.021 | 0.134 | 0.002 | 0.143 | -0.129 | 0.107
9 | LSR isoform 3 (UniProt Q86X29) | -0.531 | – | – | -0.134 | – | – | -0.327 | – | 0.062 | –
10 | KXD1 (UniProt Q9BQD3) | – | -0.091 | -0.021 | – | -0.046 | 0.131 | -0.237 | 0.042 | -0.113 | -0.055
11 | LRRFIP1 isoform 4 (UniProt Q32MZ4) | – | 0.04 | – | – | -0.062 | -0.019 | – | – | – | –
12 | LRFN1 (UniProt Q9P244) | -0.14 | – | -0.166 | 0.133 | – | 0.036 | – | -0.06 | – | 0.716
13 | KCNK5 (UniProt O95279) | -0.066 | – | – | 0.031 | -0.102 | 0.004 | 0.16 | 0.198 | 0.093 | 0.005
14 | MAP4K2 (UniProt Q12851) | 0.827 (active) | – | – | 0.145 | – | – | – | 0.116 | – | -0.22
15 | MAGEA8 (UniProt P43361) | – | -0.135 | 0.034 | – | -0.063 | – | – | 0.012 | – | -0.008
16 | ILF3 (UniProt Q12906) | 0.013 | – | – | 0.058 | – | 0.174 | 0.331 | -0.134 | 0.181 | -0.218
17 | MARCHF3 (UniProt Q86UD3) | 0.169 | – | – | -0.038 | – | -0.014 | – | -0.133 | – | -0.26
18 | MED29 (UniProt Q9NX70) | – | 0.05 | – | – | – | – | 0.029 | – | 0.133 | –
19 | LRRCC1 (UniProt Q9C099) | – | -0.041 | – | – | – | – | – | – | – | –
20 | KMT5A (UniProt Q9NQR1) | 0.069 | – | – | -0.258 | 0.096 | – | – | – | – | –
21 | IGFBP6 (UniProt P24592) | – | -0.079 | -0.13 | – | – | – | – | – | – | –
22 | MAML1 (UniProt Q92585) | 0.08 | – | 0.088 | -0.104 | – | 0.025 | – | – | – | –
23 | ITPRID2 (UniProt P28290) | – | – | -0.059 | – | – | -0.208 | – | -0.029 | – | 0.211

Row | Target | log2 fold change [1] | log2 fold change [2] | log2 fold change [3] | log2 fold change (entinostat) | log2 fold change (vorinostat) | log2 fold change [4] | log2 fold change [5] | log2 fold change (citarinostat) | log2 fold change (silmitasertib) | log2 fold change [6]
24 | MAP2K5 (UniProt Q13163) | – | -0.025 | – | – | – | – | – | – | – | –
25 | MBLAC1 (UniProt A4D2B0) | – | -0.031 | 0.242 | – | -0.021 | – | -0.179 | 0.01 | -0.082 | -0.067
26 | LIN52 (UniProt Q52LA3) | – | – | – | – | – | – | 0.294 | – | -0.045 | –
27 | LOX (UniProt P28300) | – | – | – | – | – | – | -0.086 | – | 0.187 | –
28 | MCOLN3 (UniProt Q8TDD5) | – | – | – | – | 0 | – | -0.254 | 0.095 | 0.083 | 0.159
29 | ING5 (UniProt Q8WYH8) | – | – | – | – | – | – | -0.042 | 0.115 | -0.013 | -0.008
30 | IKZF1 (UniProt R9R4D9) | – | – | – | – | -0.181 | – | – | – | – | –
31 | LAPTM4B (UniProt Q86VI4) | -0.109 | – | – | -0.126 | -0.064 | – | 0.116 | 0.092 | 0.025 | -0.178
32 | JAK3 (UniProt P52333) | 0 | – | -0.102 | -0.019 | -0.048 | 0.002 | -0.045 | – | -0.003 | –
33 | KIZ (UniProt Q2M2Z5) | – | -0.067 | – | – | 0.137 | – | – | -0.094 | – | 0.045
34 | IKZF1 isoform 2 (UniProt Q13422) | 0.06 | – | 0.036 | -0.006 | – | – | -0.109 | – | 0.063 | –
35 | LEPROT (UniProt O15243) | – | -0.161 | – | – | -0.142 | 0.261 | -0.088 | 0.125 | 0.005 | -0.072
36 | LAMP2 isoform 2 (UniProt P13473) | – | -0.1 | -0.132 | – | -0.113 | 0.027 | -0.321 | 0.061 | 0.003 | -0.275
37 | MGRN1 isoform 2 (UniProt O60291) | – | 0.11 | – | – | -0.024 | – | – | – | – | –
38 | MFSD12 isoform 3 (UniProt Q6NUT3) | 0.073 | -0.159 | – | -0.067 | 0.11 | – | – | 0.1 | – | -0.162
39 | MAPRE3 isoform 2 (UniProt Q9UPY8) | – | -0.033 | – | – | – | – | – | – | – | –
40 | MAP4K4 isoform 6 (UniProt O95819) | 0.332 | – | 0.228 | 0.237 | – | – | 0.009 | 0.114 | -0.202 | 0.143
41 | MAPK11 (UniProt Q15759) | – | – | – | – | 0.033 | – | – | – | – | –
42 | LSR (UniProt M0QZL9) | -0.508 | – | -0.095 | -0.406 | – | -0.074 | – | – | – | –
43 | KIF1B isoform 3 (UniProt O60333) | – | – | -0.389 | – | – | – | -0.073 | 0.043 | -0.057 | -0.55
44 | IPP (UniProt Q9Y573) | – | 0.047 | – | – | – | – | – | – | – | –
45 | MAPK7 (UniProt Q13164) | – | -0.25 | – | – | -0.069 | 0 | – | – | – | –
46 | MFSD8 (UniProt Q8NHS3) | – | 0.02 | -0.076 | – | -0.008 | -0.007 | -0.115 | -0.003 | 0.069 | -0.129
